An excerpt weighted towards active compounds, which were near 2.2% of everything screened.
BaF3 tox = counter-screen for JAK2V617F inhibitors: parental Ba/F3 viability inhibitors; inhibition, % at 5.6 µM; 1.1% of 220,000 active; AID 1486; CellTiter-Glo ATP luminescence;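 active = inhibition above a per-campaign cutoff, the mean inhibition of all tested compounds plus 3 SD, cut at about 27% in these data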
APP transl inh = APP translation inhibition; inhibition, % at 2 µM; SH-SY5Y APP 5'UTR-luciferase reporter, luminescence; 0.82% of 190,000 active; AID 1285;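 active = inhibition above a set limit, derived from the sample mean plus 3 SD, cut at about 45% in these data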
aSyn 5UTR inh = 5' untranslated region of α-synuclein, MLPCN primary screen; alpha-synuclein 5'UTR reporter, inhibitor activity; inhibition, % (tested at 7.5 µM); 0.82% of 300,000 active; in the data active = inhibition above about 60%;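 also: H4 neuroglioblastoma cells stably carrying SNCA 5'UTR luciferase fusion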
KLF5 inh = suppresses KLF5 promoter-driven expression; inhibition, % at 5 µM; 0.23% of 290,000 active; AID 1700; DLD-1 KLF5 promoter-luciferase reporter, luminescence;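 active = inhibition above a per-plate limit of that plate's mean compound inhibition plus 3 SD, cut at about 60% in these data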;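 also: higher means less KLF5 promoter-driven luciferase light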
IEC-6 cytotox = IEC-6 cytotoxicity, counter-screen for KLF5 inhibitors. AID 1825. luminescence viability. 0.78% of 290,000 active. inhibition, % at 5 µM; in the data active = inhibition above about 22%
Ba/F3 V617F tox = loss of viability in JAK2V617F-driven Ba/F3 cells; Ba/F3 EpoR-JAK2V617F viability, ATP luminescence; inhibition, % at 5.6 µM; 1.1% of 220,000 active;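 active = inhibition above the campaign mean plus 3 SD over all tested compounds, cut at about 24% in these data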;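 also: cytokine-independent growth of Ba/F3 cells driven by EpoR plus mutant JAK2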
BaF3 parental 2 = parental Ba/F3 viability inhibition for JAK2V617F counter-screen. AID 1520. shares compounds with Ba/F3 V617F tox. inhibition, % at 5.6 µM. CellTiter-Glo luminescence; cells kept alive by added IL-3. 31% of 580 active;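 active = cell growth inhibition above the hit limit set in the earlier mutant JAK2 cell screen, cut at about 27% in these data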
JAK2V617F confrm = Ba/F3 EpoR-JAK2V617F viability loss, confirmation | shares compounds with Ba/F3 V617F tox | CellTiter-Glo luminescence | inhibition, % at 5.6 µM | 66% of 580 active | AID 1521;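 active = mean inhibition above the hit cutoff derived in the earlier primary screen, cut at about 25% in these data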;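 also: higher means lower luminescence from reduced cell ATP and viability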
Numbers stand for hits; 0 = inactive; - = not tested or not shown.

SMILES	BaF3 tox	APP transl inh	aSyn 5UTR inh	KLF5 inh	IEC-6 cytotox	Ba/F3 V617F tox	BaF3 parental 2	JAK2V617F confrm
Cc1ccc(NC(=O)c2ccc3nccnc3c2)c(C)c1	-	-	0	0	0	-	-	-
CCOc1cc(C(=O)Nc2ccc(N3CCN(S(C)(=O)=O)CC3)cc2)cc(OCC)c1OCC	0	0	0	0	0	100	0	0
COc1ccc(C(Nc2cc(C)ccn2)c2ccc3ccc(C)nc3c2O)cc1 (configuration not stated)	0	-	0	0	0	0	-	-
O=C(NC(NNc1ccc([N+](=O)[O-])cc1)(C(F)(F)F)C(F)(F)F)c1ccc(Cl)cc1	0	0	0	0	0	29	0	0
COc1ccc(N(C(=O)C(C)C)S(=O)(=O)c2ccc3ccccc3c2)cc1	-	-	0	0	0	-	-	-
Cc1nn(C)c(C)c1/C=N/NC(=O)C(C)(C)Oc1ccc(Cl)cc1	0	0	0	0	0	0	-	-
Cc1ccc(NC(=S)N(CCN(C)C)Cc2cc3cccc(C)c3[nH]c2=O)cc1	0	0	0	0	0	43	0	39
Cc1ccc(CN(C(=O)c2ccc(Cl)c([N+](=O)[O-])c2)C2CCS(=O)(=O)C2)o1 (configuration not stated)	-	-	0	0	0	-	-	-
CCc1ccccc1NC(=O)C1CCN(c2cnccn2)CC1	-	-	0	0	0	-	-	-
COc1ccc(S(=O)(=O)NCC2CCCN(C(=O)CCC(F)(F)F)C2)cc1 (configuration not stated)	-	-	0	0	0	-	-	-
CN(C)c1nc(N2CCN(c3ccc(F)cc3)CC2)c(C#N)c(=O)o1	0	0	0	0	0	27.9	0	0
CCOc1ccc(-c2c(C(=O)N/N=C/C3CCCCC3)nnn2-c2nonc2N)cc1	-	-	0	0	0	-	-	-
Cc1ccc(-c2nn(-c3ccccc3)cc2CO)cc1	-	-	0	0	0	-	-	-
O=C(Nc1nc(=O)c2ccccc2s1)c1ccccc1	0	0	0	0	0	29	0	0
Oc1ccccc1OCCOc1ccccc1OCCOc1ccccc1O	0	0	0	0	0	26	0	71
CCOC(=O)N1CCN(C/C(Cl)=C/c2ccccc2)CC1	-	-	0	0	0	-	-	-
Cc1cc(C)cc(NC(=O)c2cccc(C(=O)Nc3cc(C)cc(C)c3)n2)c1	-	-	0	0	0	-	-	-
COc1cc(NC(=S)N2CCN(C)CC2)cc(OC)c1	-	-	0	0	0	-	-	-
Cc1ccc(NC(=S)N2CCN(C3CCCCC3)CC2)cc1	0	0	0	0	0	60.9	0	40.1
O=C(O)c1ccccc1Nc1cc(Cl)c2nonc2c1[N+](=O)[O-]	-	-	0	0	0	-	-	-
Cc1ccc(C)c(CNC(=O)Nc2ccccc2)c1	-	-	0	0	0	-	-	-
CC1(C)CC(=O)c2cnc(NC(=O)CCc3ccccc3)nc2C1	0	0	0	0	0	95	0	0
O=c1[nH]c(C(Cl)(Cl)Cl)nc2ccc3ccccc3c12	-	-	0	0	0	-	-	-
COc1ccc2nc(C)cc(Sc3nc4ccccc4s3)c2c1	0	-	0	0	0	32	0	55
CN(c1ccccc1)S(=O)(=O)c1cccc(C(=O)NCCc2ccc(O)c(O)c2)c1	0	0	0	0	0	32	0	67
SMILES	BaF3 tox	APP transl inh	aSyn 5UTR inh	KLF5 inh	IEC-6 cytotox	Ba/F3 V617F tox	BaF3 parental 2	JAK2V617F confrm
CC(=O)NC1=NN(C(C)=O)C(C)(c2ccc3ccccc3c2)S1 (configuration not stated)	0	0	0	0	0	0	-	-
Cc1cccnc1Nc1nc(-c2ccc(O)c(O)c2)cs1	0	0	0	0	0	81	0	93
COc1ccc(-c2csc(Nc3ncccc3C)n2)cc1OC	0	0	0	0	0	0	-	-
Cc1c(C#N)sc2nc(-c3ccccc3)nc(N3CCCC3)c12	0	0	0	0	0	95	0	0
COc1ccc([N+](=O)[O-])c(S(=O)(=O)c2ccccc2)n1	0	-	0	0	0	93	34	85
CC(C)C1C(C#N)=C(N)Oc2n[nH]c(-c3ccc4ccccc4c3)c21 (configuration not stated)	0	55	0	0	0	33	0	68

Screens from PubChem BioAssay.
